Assay results reported in the antibiotic and cytotoxicity screens of Wong et al. (2023).
In all, about 39,000 compounds went through this assay and about 3,300 (8.5%) were called active. The sample as a whole holds a higher share of actives than the screen did.

test system: HepG2; assay: cytotoxicity call (relative viability < 0.9); settings: 10 µM

| SMILES | cytotoxicity call |
| --- | --- |
| C[C@@H]1ON(c2ccc(C(=O)OC(C)(C)C)cc2)[C@H](c2ccc(O)cc2)[C@H]1C(=O)N1C(=O)OC[C@H]1Cc1ccccc1 | inactive |
| C[C@@H]1CN([C@@H](C)CO)C(=O)c2cccc(NS(=O)(=O)c3cn(C)cn3)c2O[C@H]1CN(C)Cc1ccncc1 | inactive |
| COc1cccc(-c2cnc3c(c2)C(=O)N([C@H](C)CO)C[C@H](C)[C@H](CN(C)S(=O)(=O)c2cccc(F)c2)O3)c1 | inactive |
| C[C@H](CO)N1C[C@H](C)[C@@H](CN(C)C(=O)NC2CCCCC2)Oc2c(NC(=O)Nc3ccc(C(F)(F)F)cc3)cccc2C1=O | active |
| CO[C@@H]1[C@H](O)[C@@H](CO)O[C@H]1n1cc(C)c(N)nc1=O | inactive |
| C[C@@H]1CN([C@@H](C)CO)C(=O)c2cc(NC(=O)Nc3ccc(C(F)(F)F)cc3)ccc2O[C@@H]1CN(C)Cc1ccc(-c2ccccc2)cc1 | active |
| C[C@@H]1CN([C@@H](C)CO)C(=O)c2cc(C#C[C@@H](C)O)cnc2O[C@H]1CN(C)C(=O)CN1CCOCC1 | inactive |
| CCNc1ncnc2c1nnn2C | inactive |
| COc1ccc(CN(C)C[C@@H]2OCCCC[C@@H](C)Oc3ccc(NC(=O)Nc4ccc(C(F)(F)F)cc4)cc3C(=O)N([C@@H](C)CO)C[C@H]2C)cc1 | active |
| C[C@@H]1CCCCO[C@@H](CN(C)C(=O)c2ccccc2)[C@@H](C)CN([C@@H](C)CO)C(=O)c2cc(NC(=O)c3ccccc3)ccc2O1 | inactive |
| CC1(C)CC(=O)c2c(C(F)(F)F)nn(-c3ccc(C(N)=O)c(N[C@H]4CC[C@H](OC(=O)CN)CC4)c3)c2C1 | active |
| C[C@H]1CCCCO[C@H](CN(C)CC2CCCCC2)[C@@H](C)CN([C@@H](C)CO)C(=O)c2cc(NC(=O)c3ccccc3)ccc2O1 | inactive |
| C[C@@H]1CN([C@H](C)CO)C(=O)c2cc(C#CC3(O)CCCC3)cnc2O[C@H]1CN(C)S(=O)(=O)c1cccc(F)c1 | inactive |
| C[C@H](CO)N1C[C@H](C)[C@@H](CN(C)Cc2ccc(-c3ccccc3)cc2)Oc2c(NS(=O)(=O)c3cccs3)cccc2C1=O | inactive |
| COCC(=O)NCc1cc(=O)n2c(n1)CN(c1ncccn1)CCC2 | inactive |
| CC(C)NCCCC[C@H](NC(=O)[C@H]1CCC(=O)N[C@@H](Cc2ccccc2)C(=O)N[C@H](Cc2ccc(O)cc2)C(=O)N[C@@H](CCCCNC(C)C)C(=O)N[C@H](CCCN=C(N)N)C(=O)N[C@@H](Cc2ccc3ccccc3c2)C(=O)NCC(=O)N1)C(N)=O | inactive |
| C[C@H](CO)N1C[C@H](C)[C@H](CN(C)Cc2ccc(F)cc2)Oc2cc(C#CC3CC3)ccc2S1(=O)=O | inactive |
| C[C@@H]1CN([C@H](C)CO)C(=O)c2c(c3ccccc3n2C)-c2ccccc2CO[C@H]1CN(C)Cc1ccc(C(F)(F)F)cc1 | active |

| SMILES | cytotoxicity call |
| --- | --- |
| COc1ccc(S(=O)(=O)Nc2ccc3c(c2)C(=O)N([C@@H](C)CO)C[C@H](C)[C@H](CN(C)Cc2ccc(Cl)c(Cl)c2)O3)cc1 | inactive |
| C[C@@H]1CN([C@H](C)CO)C(=O)Cc2cc(NC(=O)CCN3CCOCC3)ccc2O[C@H]1CN(C)S(=O)(=O)c1ccccc1 | inactive |
| C[C@@H]1CCCCO[C@H](CN(C)S(=O)(=O)c2ccccc2)[C@@H](C)CN([C@@H](C)CO)C(=O)c2cc(NC(=O)Nc3ccc(C(F)(F)F)cc3)ccc2O1 | inactive |
| C[C@H](CO)N1C[C@H](C)[C@@H](CN(C)C(=O)Nc2cccc3ccccc23)Oc2ccc(NC(=O)Nc3ccc4c(c3)OCO4)cc2C1=O | inactive |
| Cc1noc(C)c1NC(=O)N(C)C[C@@H]1OCCCC[C@@H](C)Oc2ccc(NC(=O)Nc3ccc(C(F)(F)F)cc3)cc2C(=O)N([C@H](C)CO)C[C@@H]1C | inactive |
| C[C@@H]1CCCCO[C@H](CN(C)S(=O)(=O)c2ccccc2)[C@@H](C)CN([C@H](C)CO)C(=O)c2cc(NC(=O)Nc3ccc(C(F)(F)F)cc3)ccc2O1 | active |
| COc1ccc(CN(C)C[C@H]2Oc3c(NC(=O)c4ccc(-c5nccs5)cc4)cccc3C(=O)N([C@@H](C)CO)C[C@@H]2C)cc1 | inactive |
| CC(C)NC(=O)Nc1ccc2c(c1)C(=O)N([C@H](C)CO)C[C@@H](C)[C@@H](CN(C)C(=O)Nc1ccc3c(c1)OCO3)O2 | inactive |
| C[C@@H]1CN([C@H](C)CO)C(=O)c2cc(NC(=O)Nc3ccc(C(F)(F)F)cc3)ccc2O[C@H]1CN(C)CC1CCCCC1 | active |
| O=C(O)C1CCOCC1 | inactive |
| CCOc1ccc(Nc2nc3c(=O)nc[nH]c3n2[C@H]2O[C@@H](CO)[C@@H](O)[C@@H]2O)cc1 | inactive |
| CC(C)NC(=O)N(C)C[C@@H]1Oc2c(NS(=O)(=O)c3cccs3)cccc2C(=O)N([C@@H](C)CO)C[C@@H]1C | inactive |
| C[C@@H]1CN([C@H](C)CO)C(=O)Cc2cc(NC(=O)Cc3cn(C)c4ccccc34)ccc2O[C@@H]1CN(C)Cc1ccc(-c2ccccc2)cc1 | active |
| C[C@H](CO)N1C[C@H](C)[C@H](CN(C)Cc2ccc(-c3ccccc3)cc2)Oc2c(NC(=O)Nc3ccc(F)cc3)cccc2C1=O | inactive |
| CCOC(=O)C1CCN(C)CC1 | inactive |
| C[C@@H]1CCCCO[C@@H](CN(C)C(=O)Nc2cccc3ccccc23)[C@H](C)CN([C@H](C)CO)C(=O)c2cc(NS(C)(=O)=O)ccc2O1 | inactive |
| O=C(N[C@H](c1ccc(F)cc1)c1ccc2ccccc2n1)C1CCN(Cc2cccc(C(F)(F)F)c2)CC1 | active |
| CCCN(C)C[C@H]1OCCCC[C@@H](C)Oc2ccc(NS(=O)(=O)c3cn(C)cn3)cc2C(=O)N([C@@H](C)CO)C[C@@H]1C | inactive |
